CHX counter: Cycloheximide Counterscreen for Small Molecule Inhibitors of Shiga Toxin. cell reporter, cycloheximide protein synthesis inhibition counterscreen. max response, %. 300,000 compounds, 12% hits. AID 2314, 2010; in the data active = max response mostly above about 13%, no sharp cut-off; inactive = mostly below about 14%; also: read at 38.3 µM for the half of the compounds with a filed dose
LmPK inh: qHTS Assay for Inhibitors of Leishmania Mexicana Pyruvate Kinase (LmPK) | Q27686 | purified LmPK, Kinase-Glo ATP luminescence, 1 h | Potency, µM (doses to about 57.5 µM), most hits filed as inhibitors | 290,000 compounds, 0.37% hits
Target sequence (Q27686 whole entry, looked up): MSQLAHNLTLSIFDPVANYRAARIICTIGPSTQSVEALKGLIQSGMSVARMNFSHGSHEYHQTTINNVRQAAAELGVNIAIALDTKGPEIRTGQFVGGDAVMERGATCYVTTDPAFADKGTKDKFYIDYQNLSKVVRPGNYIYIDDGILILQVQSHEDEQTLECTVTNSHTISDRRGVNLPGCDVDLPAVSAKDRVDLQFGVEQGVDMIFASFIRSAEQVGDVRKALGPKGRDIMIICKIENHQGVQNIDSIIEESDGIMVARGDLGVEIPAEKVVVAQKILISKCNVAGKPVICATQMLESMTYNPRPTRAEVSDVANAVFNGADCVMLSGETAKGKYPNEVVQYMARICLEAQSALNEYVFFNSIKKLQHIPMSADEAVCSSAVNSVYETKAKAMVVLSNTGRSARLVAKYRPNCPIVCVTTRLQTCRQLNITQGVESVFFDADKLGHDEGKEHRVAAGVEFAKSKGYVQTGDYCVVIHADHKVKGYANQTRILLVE
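Purified LmPK (0.1 nM) with 0.5 mM PEP and 0.1 mM ADP in imidazole buffer pH 7.2 with MgCl2/KCl, 1 h at room temperature. ATP formed was read by luciferase luminescence and normalized to no-enzyme and uninhibited controls.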
Shiga toxin inh: A qHTS for Small Molecule Inhibitors of Shiga Toxin | 290,000 compounds, 9.2% hits | Vero cells, Shiga toxin protein synthesis inhibition reporter | inhibition, % at 38.7 µM; in the data active = inhibition mostly above about 28%, no sharp cut-off; inactive = mostly below about 43%
RE007 growth inh: qHTS Assay for Inhibitors of the HIV-1 protein Vpr; S. pombe RE007 Vpr strain, BacTiter-Glo ATP luminescence, 24 h; Potency, µM (titrated, usually from 92.2 µM), actives largely listed as inhibitors; 360,000 compounds, 0.21% hits; active = well fitted falling curve with a large enough effect; inconclusive = small, poorly fitted or top-dose-only effect; inactive = no such curve, though single readings can be large or run the other way; also: nearly all actives have a fitted effect of over 50% in size
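Fission yeast RE007 carrying one integrated HIV-1 vpr copy, seeded at OD 0.01 in PMG+AL medium with 23 nL pinned compound. Grown 24 h at 30 degrees; viability read by BacTiter-Glo luminescence after 5 min.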
TbPYK inhibitor: qHTS of Trypanosoma Brucei Inhibitors; TbPYK enzyme, Kinase-Glo Plus ATP luminescence, 45 min; 410,000 compounds, 0.12% hits; Potency, µM (highest dose often 76.8 µM), usual class: inhibitors; also: nearly all actives have a fitted effect of over 50% in size
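Activity of T. brucei pyruvate kinase was followed by Kinase-Glo Plus luminescence after the enzyme reacted 45 min at room temperature with 130 uM ADP (final) and substrate. Test compounds were added before ADP at multiple concentrations.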
Giardia FBPA inh: qHTS Assay for Inhibitors of Fructose-1,6-bisphosphate Aldolase from Giardia Lamblia | AID 2451, 2010 | purified Giardia FBPA | A8B2U2 | 290,000 compounds, 0.71% hits | Potency, µM (titrated, usually from 59.6 µM), usual class: inhibitors; also: nearly all actives have a fitted effect of over 55% in size
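40 nM FBPA preincubated 10 min at RT with compound (up to 57.5 uM final), then substrate plus GAPDH/TPI/NAD/arsenate coupling and diaphorase/resazurin added. Fluorescence read after 20 min at RT, 525/598 nm.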
Of the large screens only hits and unclear results are named; the others gave an inactive call. This excerpt belongs to a sample that is enriched for hits. Unless noted, calls follow the shape of the dose curve; as a rule, active = well fitted curve in the direction sought with a large enough effect; inconclusive = small, poorly fitted or top-dose-only effect, or another doubt; inactive = no such curve, though single readings can be large; an effect the other way counts as inactive or inconclusive.

COc1cc(/C=C(/C#N)C(=O)Nc2ccccc2)ccc1OCc1ccc(C(=O)O)cc1	none
COc1ccccc1NS(=O)(=O)c1cccc(C(=O)N/N=C(\C)c2cccnc2)c1	none (no result: CHX counter, LmPK inh, Shiga toxin inh, Giardia FBPA inh)
Cn1c(SCc2ccc(C#N)cc2Cl)nc2ccccc21	CHX counter 39.9
CC(=O)NN1C(=O)/C(=C/c2ccc(C(C)C)cc2)SC1=S	CHX counter 16
Cc1cccc(NC(=O)CCOc2ccccc2)c1C	none
Cc1ccc2nc(NC(=O)COC(=O)c3cccnc3)sc2c1	none (no result: CHX counter, LmPK inh, Shiga toxin inh, Giardia FBPA inh)
COc1ncc2nc(-c3cc(F)cc(F)c3)c(=O)n(CCC#N)c2n1	none (no result: CHX counter, LmPK inh, Shiga toxin inh, RE007 growth inh)
Cc1ccc2oc(Nc3nc(C)cc(C)n3)nc2c1	CHX counter 11
CSc1ncc(C(=O)NCc2ccc(Cl)cc2)c(C(F)(F)F)n1	none (no result: CHX counter, LmPK inh, Shiga toxin inh, RE007 growth inh, Giardia FBPA inh)
Cc1csc2ncc(C(=O)Nc3ccc4c(c3)OCCO4)c(=O)n12	CHX counter 59, Shiga toxin inh 117
CN1CCN(c2ccc([N+](=O)[O-])c3no[n+]([O-])c23)CC1	RE007 growth inh 31.6µM, Giardia FBPA inh inconclusive
CCN(CCO)CC1CCCC2CCCCC21 (centres undefined)	none (no result: CHX counter, LmPK inh, Shiga toxin inh, Giardia FBPA inh)
Cc1cc(=O)oc2cc(NC(=O)c3cccc(S(C)(=O)=O)c3)ccc12	none
N/C(=N\OC(=O)Oc1ccccc1)c1ccc(Br)cc1	none
Cc1ccc(CSCC(=O)N2CCCC2)cc1	CHX counter 24
CNc1nc(-c2ccc3c(c2)CCN3C(=O)CC(C)(C)C)c(C)s1	none
O=C1NC2(CCCCC2)C(=O)N1/N=C/c1ccccc1Br	CHX counter 22.9
COc1cc(C)ccc1OCCSc1nc2ccc(NC(=O)c3ccco3)cc2s1	none (no result: CHX counter, LmPK inh, Shiga toxin inh, RE007 growth inh, Giardia FBPA inh)
CCOc1ccc(CCNC(=O)CSCC(=O)Nc2cccc(C)c2)cc1OCC	none (no result: CHX counter, LmPK inh, Shiga toxin inh, Giardia FBPA inh)
Cc1ccnc(NC(=O)C23CC4CC(CC(C4)C2)C3)c1	CHX counter 12.3, RE007 growth inh inconclusive
O=C(Nc1ccn(CCCNCCCN2CCCC2=O)c(=O)n1)OCc1ccccc1	none (no result: CHX counter, LmPK inh, Shiga toxin inh, Giardia FBPA inh)
Cc1ccc(CNC(=O)c2oc3ccc(S(=O)(=O)N4CCC(C)CC4)cc3c2C)cc1	none (no result: CHX counter, LmPK inh, Shiga toxin inh, RE007 growth inh, Giardia FBPA inh)
COC(=O)N[C@@H](c1cccc(C)c1)[C@@H](C)[N+](=O)[O-]	none (no result: CHX counter, LmPK inh, Shiga toxin inh, RE007 growth inh, TbPYK inhibitor)
COc1ccccc1N1CCN(C(=O)c2ccc(Cl)c(S(=O)(=O)NCc3ccco3)c2)CC1	CHX counter 28
CC(C)NCc1nnc(-c2ccc(Cl)cc2)o1	CHX counter 20
O=[N+]([O-])c1ccc2nc(SCc3ccccc3Cl)sc2c1	none
CCN(CC)CCN1C(=O)C(=O)/C(=C(/O)c2ccc(OC(C)C)cc2)C1c1ccncc1 (centres undefined)	none
CCCCN(C=O)c1c(CC)nc2ccc(C(=O)NCCCN3CCCC3=O)cn12	none (no result: CHX counter, LmPK inh, Shiga toxin inh, Giardia FBPA inh)
CCOc1cc(/C=N/O)ccc1OCc1ccc(C)cc1	CHX counter 27, Shiga toxin inh active, Giardia FBPA inh inconclusive
CCCCCC(=O)Nc1nnn(CCC)n1	none
CCOc1ccc(-c2nc3cc(NC(=O)COc4cccc(C)c4)ccc3o2)cc1	none (no result: CHX counter, LmPK inh, Shiga toxin inh, RE007 growth inh, Giardia FBPA inh)
CCCCCCCNC1=CC(=O)CC(c2ccco2)C1 (centres undefined)	CHX counter 19
CC(C)(C)OC(=O)NCCc1nnc(SCc2ccccc2Cl)o1	none
c1ccc(Nc2ncnc3c2oc2ccccc23)cc1	CHX counter 66, Shiga toxin inh 121
Cc1cc2nc(-c3ccc(SCC(=O)NC(C)C)nc3)[nH]c2cc1C	CHX counter 45, Shiga toxin inh active (no result: RE007 growth inh, TbPYK inhibitor)
COCCn1c(SCC(=O)Nc2ccc3c(c2)OCCO3)nc2c(c1=O)SC(C)C2 (centres undefined)	CHX counter 23, Shiga toxin inh 30
Cc1c(C(=O)NCC(C)C)sc2nc(-c3ccc(F)cc3)cn12	CHX counter 20.6
Cc1ccccc1C(=O)N1CCC(C(=O)OCc2ccccn2)CC1	none (no result: CHX counter, LmPK inh, Shiga toxin inh, Giardia FBPA inh)
